Sampled rows, rich in hits. Any-hit rate of the full collection: about 3.9%.
Tb PFK block: inhibitors of T. brucei phosphofructokinase. Potency, µM (top dose mostly 57.5 µM), most hits filed as inhibitors. O15648. actives 0.17% (n = 330,000). T. brucei PFK, ADP-Glo luminescence. AID 485367; further: nearly all actives have a fitted effect of over 60% in size
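In TEA buffer at pH 8.0 with 5 mM MgCl2, enzyme (1.25 nM) converted F6P (0.5 mM) and ATP (0.1 mM) for 45 min at room temperature. ADP product was read by luciferase luminescence.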
PLK1 PBD inh: inhibitors of human PLK1 polo-box domain binding; P53350; Potency, µM, usual class: inhibitors; actives 2.8% (n = 360,000); AID 720504; Plk1 PBD binding of FITC phosphopeptide, fluorescence polarization; further: series mostly up to about 57 µM; nearly all actives have a fitted effect of over 65% in size
Target sequence (P53350 whole entry, looked up, the tested form may be a part): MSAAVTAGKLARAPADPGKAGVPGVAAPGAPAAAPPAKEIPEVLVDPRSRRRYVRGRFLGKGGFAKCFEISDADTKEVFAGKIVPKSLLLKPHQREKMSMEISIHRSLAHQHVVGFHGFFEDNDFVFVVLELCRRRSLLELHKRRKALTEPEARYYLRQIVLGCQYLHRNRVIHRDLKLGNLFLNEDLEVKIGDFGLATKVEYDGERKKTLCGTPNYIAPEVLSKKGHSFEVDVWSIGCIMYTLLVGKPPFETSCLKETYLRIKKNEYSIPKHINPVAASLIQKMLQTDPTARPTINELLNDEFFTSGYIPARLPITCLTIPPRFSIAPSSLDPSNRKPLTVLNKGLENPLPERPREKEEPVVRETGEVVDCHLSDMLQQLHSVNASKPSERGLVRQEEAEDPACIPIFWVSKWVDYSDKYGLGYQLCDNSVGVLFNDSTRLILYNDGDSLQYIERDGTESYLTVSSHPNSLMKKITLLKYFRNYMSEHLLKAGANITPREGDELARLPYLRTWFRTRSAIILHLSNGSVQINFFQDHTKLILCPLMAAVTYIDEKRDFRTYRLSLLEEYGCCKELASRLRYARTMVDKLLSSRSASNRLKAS
BRCA1 expr act: BRCA1 expression activation; MCF7-BRCA1-FFLuc reporter, luminescence, 48 h; response scale: scaled: vehicle 0%, 10 µM genistein 100%; actives 1.1% (n = 380,000); Potency, µM (titrated, usually from 46.1 µM), usual class: activators; further: nearly all actives have a fitted effect of over 80% in size
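Cells: MCF7-BRCA1-FFLuc, 2000/well. Exposure: 48 h, 37 °C, 5% CO2. Read: luminescence, 15 min post-substrate. Controls: genistein 10 microM (maximal activation), DMSO (neutral).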
VDR inh: blocks the human vitamin D receptor | P11473 | VDR-SRC2-3 peptide fluorescence polarization, 2 h | Potency, µM, most hits filed as inhibitors | actives 0.93% (n = 400,000) | AID 504847
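After 23 nl compound addition and a short centrifugation, plates sat for 2 hours at ambient temperature; polarization of fluorescence then indicated loss of VDR binding to peptide SRC2-3.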
TbPYK confirm: Trypanosoma brucei pyruvate kinase inhibition, cherry-pick confirmation | shares compounds with PLK1 PBD inh | recombinant TbPYK, Kinase-Glo ATP luminescence | Potency, µM (top dose mostly 76.9 µM), hits mostly inhibitors | actives 67% (n = 890); further: nearly all actives have a fitted effect of over 70% in size
TbPYK orthogonal: TbPYK inhibition, orthogonal confirmation | actives 62% (n = 890) | shares compounds with PLK1 PBD inh | recombinant TbPYK, ADP-Glo luminescence, 60 min | Potency, µM (doses to about 76.9 µM), hits mostly inhibitors; further: nearly all actives have a fitted effect of over 75% in size
Of the large screens only hits and unclear results are named; the others gave an inactive call (follow-up assays come after a bar, where shown). The call rests on the fitted dose curve; in most records, active means well fitted curve in the direction sought with a large enough effect; inconclusive means small, poorly fitted or top-dose-only effect, or another doubt; inactive means no such curve, though single readings can be large; an effect the other way counts as inactive or inconclusive.

CCCCCCC(=O)N(O)C1CC(=O)N(c2ccc(F)cc2)C1=O (centres undefined)	PLK1 PBD inh 27µM, VDR inh 40µM | TbPYK confirm inconclusive | TbPYK orthogonal inconclusive
Cc1onc(-c2ccccc2)c1C(=O)n1nnc2ccccc21	PLK1 PBD inh inconclusive
COc1cc(NC(=O)Cc2ccccc2)c(C(=O)O)cc1OC	PLK1 PBD inh inconclusive, VDR inh inconclusive
CC1(C)Cc2c(c(N3CCOCC3)nc3sc(C(=O)N4CCCCC4)c(N)c23)CO1	PLK1 PBD inh inconclusive, VDR inh inconclusive | TbPYK confirm 0.398µM | TbPYK orthogonal 2.51µM
Nc1c(C(=O)N2CCOCC2)sc2nc(N3CCOCC3)c3c(c12)CCCC3	PLK1 PBD inh 26.7µM, VDR inh 70.8µM | TbPYK confirm 7.94µM | TbPYK orthogonal 14.1µM
O=C(CCCN1C(=O)/C(=C/c2ccccc2Cl)SC1=S)NCCCN1CCOCC1	none
CC(=O)N1CC=C2C(C#N)=C(N)C(C#N)(C#N)[C@H](c3ccoc3)[C@H]2C1	none
CC1=CC(=Nc2c(C)n(C)n(-c3ccccc3)c2=O)C=C(C)C1=O	none | TbPYK confirm inactive | TbPYK orthogonal inactive
CCCCN(C(=O)c1cc(-c2ccco2)nc2ccccc12)c1c(N)n(CCC)c(=O)[nH]c1=O	Tb PFK block inconclusive
CCOC(=O)/C(C#N)=C/c1c(Oc2cc(C)cc(C)c2)nc2ccccn2c1=O	none
Cc1cc(=O)c2c(o1)C(=O)c1occc1C2=O	PLK1 PBD inh inconclusive, VDR inh inconclusive (no result: Tb PFK block) | TbPYK confirm 2.5µM | TbPYK orthogonal inconclusive
COc1ccc(OC)c(C2CC(=O)N3CN(c4cccc(Cl)c4)CSC3=C2C#N)c1 (centres undefined)	VDR inh 50µM | TbPYK confirm inconclusive | TbPYK orthogonal 40µM
COc1cc(/C=C2\S/C(=N/S(=O)(=O)Cc3ccccc3)NC2=O)c([N+](=O)[O-])cc1OC	none
Cc1ccc(NC(=O)NC(=O)CN2CCN(c3ccc(O)cc3)CC2)c(C)c1	none | TbPYK confirm 11.2µM | TbPYK orthogonal 5.62µM
Cc1ccc(S(=O)(=O)/N=C2/C=C(C3C(=O)CC(C)(C)CC3=O)C(=O)c3ccccc32)cc1	PLK1 PBD inh 7.5µM, VDR inh inconclusive | TbPYK confirm inactive | TbPYK orthogonal inactive
COc1cccc(NC(=O)c2sc(-n3nc(C)c(Cc4ccccc4Cl)c3C)nc2C)c1	none (no result: Tb PFK block, PLK1 PBD inh, BRCA1 expr act)
CCOc1ccccc1N1C(=O)CC(Sc2n[nH]c(-c3ccccc3)n2)C1=O (centres undefined)	PLK1 PBD inh 7.5µM | TbPYK confirm 7.1µM | TbPYK orthogonal 13µM
Cc1cc(Br)ccc1NC(=O)CN(C)C(=O)Cn1c(=O)cnc2ccccc21	none | TbPYK confirm inconclusive | TbPYK orthogonal inconclusive
COc1ccc(C2NC(=O)c3sc(=S)n(-c4ccccc4)c3N2)cc1 (centres undefined)	PLK1 PBD inh inconclusive, VDR inh 79µM | TbPYK confirm 7.1µM | TbPYK orthogonal 13µM
CCc1nc2ccc(C(=O)N3CCN(C(=O)c4ccco4)CC3)cn2c1N(C)C(=O)COc1ccccc1	none (no result: Tb PFK block, VDR inh)
c1ccc(Nc2nc(-c3ccc4c(c3)OCO4)nc3ccccc23)cc1	none (no result: Tb PFK block, PLK1 PBD inh, BRCA1 expr act)
COc1ccccc1N(C(C)=O)C1=C(Cl)C(=O)c2ccccc2C1=O	PLK1 PBD inh 3µM (no result: Tb PFK block, VDR inh) | TbPYK confirm inactive | TbPYK orthogonal 0.79µM
Cc1ccc(C)c(N2CCN(C(=O)CCn3c(=O)c4cccn4c4cccnc43)CC2)c1	none (no result: Tb PFK block, PLK1 PBD inh, BRCA1 expr act)
COc1cccc(NC(=O)c2sc3nc(N4CCOCC4)c4c(c3c2N)CCCC4)c1	PLK1 PBD inh inconclusive | TbPYK confirm inconclusive | TbPYK orthogonal inconclusive
c1ccc2sc(SN3CCOCC3)nc2c1	PLK1 PBD inh 21µM, VDR inh inconclusive | TbPYK confirm 28µM | TbPYK orthogonal 35µM
O=C1C(=Cc2cccc(O)c2O)SC(=S)N1CCCN1CCOCC1	PLK1 PBD inh 5.3µM (no result: Tb PFK block, VDR inh) | TbPYK confirm 4.5µM | TbPYK orthogonal 2.2µM
O=C(Nc1ccc(C(=O)N2CCCC2)cc1)c1ccccc1	BRCA1 expr act inconclusive (no result: Tb PFK block) | TbPYK confirm 28µM | TbPYK orthogonal inactive
CC(C)CCNC(=O)NC(=O)CSc1ccc(S(=O)(=O)N2CCOCC2)cn1	PLK1 PBD inh inconclusive | TbPYK confirm 15.8µM | TbPYK orthogonal 14.1µM
C=C(CN(C)C)C(=O)c1cc(C)ccc1C	PLK1 PBD inh 2.7µM, VDR inh 45µM (no result: Tb PFK block) | TbPYK confirm 5.6µM | TbPYK orthogonal 16µM
COc1ccc([C@H]2C[C@H](O)C[C@@H](CCn3cc(-c4ccccc4)nn3)O2)cc1	none (no result: Tb PFK block, VDR inh)
O=Cc1cn(CCC(=O)O)nc1-c1cccc(Br)c1	none
Cc1ccc(NC(=O)COC(=O)c2nn(-c3ccc(Cl)cc3)cc2O)cc1	none
CCN(CC)c1ccc(C=C2C(=O)OC(c3ccccc3)OC2=O)cc1 (centres undefined)	PLK1 PBD inh inconclusive, VDR inh inconclusive
CCOC(=O)CNC(=O)CSc1nnc(-c2ccccc2)n1Cc1ccco1	none | TbPYK confirm 2.2µM | TbPYK orthogonal 1.4µM
NC(=O)CSc1nnc(-c2cccc(S(=O)(=O)N3CCOCC3)c2)n1C1CCCCCC1	PLK1 PBD inh 2.99µM, VDR inh inconclusive | TbPYK confirm inactive | TbPYK orthogonal inactive
COc1ccc(-n2nc(C(=O)N3CCN(c4ccccc4OC)CC3)c3c4ccccc4n(C)c3c2=O)cc1Cl	none (no result: Tb PFK block, PLK1 PBD inh, BRCA1 expr act)
CC(/C=C/C(=O)c1ccc(C)cc1)=C\c1ccccc1	none
CC(=O)OCOC(=O)CN(CC(=O)OCOC(C)=O)c1ccccc1OCCOc1ccccc1N(CC(=O)OCOC(C)=O)CC(=O)OCOC(C)=O	none (no result: Tb PFK block, PLK1 PBD inh, BRCA1 expr act)
Cc1ccc2oc(C(=O)N(C)Cc3ccc(C)o3)c(C)c2c1	PLK1 PBD inh inconclusive, VDR inh inconclusive | TbPYK confirm 16µM | TbPYK orthogonal 28µM
COC(=O)c1ccn(CSc2c(F)c(F)cc(F)c2F)n1	none
CC1(C)CC(=O)C(=Cc2cn(-c3ccccc3)nc2-c2ccccc2)C(=O)C1	PLK1 PBD inh 1.2µM, VDR inh inconclusive (no result: Tb PFK block) | TbPYK confirm 10µM | TbPYK orthogonal inconclusive
CN(C)c1ccc(C(=S)N2CCN(Cc3ccccc3)CC2)cc1	Tb PFK block inconclusive, PLK1 PBD inh 4.2µM, VDR inh 50µM | TbPYK confirm 5µM | TbPYK orthogonal 4.5µM
O=C1c2cccc3cccc(c23)C(=O)C1(O)O	PLK1 PBD inh inconclusive, VDR inh inconclusive (no result: Tb PFK block) | TbPYK confirm 6.31µM | TbPYK orthogonal 5.01µM
NCCCCCCNS(=O)(=O)c1ccc2c(Cl)cccc2c1	none (no result: Tb PFK block, PLK1 PBD inh)
Cc1ccccc1N1C(=O)CC(Sc2nnc(-c3ccccc3)o2)C1=O (centres undefined)	none | TbPYK confirm 14µM | TbPYK orthogonal 18µM
Cc1ccc(NC(=O)CCn2nc(C)c(S(=O)(=O)N3CCCCC3)c2C)cc1Cl	none (no result: Tb PFK block, PLK1 PBD inh, BRCA1 expr act)
CC1=C(C(N)=O)C(c2ccccc2[N+](=O)[O-])n2ncnc2N1 (centres undefined)	PLK1 PBD inh 8.44µM, VDR inh 25.1µM | TbPYK confirm 25.1µM | TbPYK orthogonal inconclusive
CCc1ccc(-n2nc(C)c3c(C)cc(=O)n(CC(=O)Nc4cc(C)ccc4C)c32)cc1	none (no result: Tb PFK block, PLK1 PBD inh)
Cc1cc(OCc2cc(C(=O)N3CCCCCC3)no2)cc(C)c1Cl	BRCA1 expr act inconclusive

High-throughput results deposited in PubChem BioAssay by National Center for Advancing Translational Sciences (NCATS).
